Here are results for 26 compounds from PubChem BioAssay (Tox21).

Molecules are shown by their SMILES. Where “and” joins values, the source holds several entries; their conditions need not be identical. Equal entries are not always repeated. Inconclusive results are not listed. A call without a number means that no potency is given here. Calls of active or inactive are those of the source. Calls follow the shape of the dose curve; as a rule, active = well fitted curve in the direction sought with a large enough effect in the repeat runs; inconclusive = weak or mixed curves; inactive = no such curve, though single readings can be large; an effect the other way counts as inactive or inconclusive.

The nature of the first assay: qHTS RealTime-Glo MT Cell Viability Assay in HEK293 cells - 40 hour (AID 1224874). Also: nearly all actives have a fitted effect of over 50% in size. Conditions: RealTime-Glo luminescence; max response: active compounds read low. In short, it runs like this:
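600 cells/well were plated with the nonlytic NanoLuc/prosubstrate reagent, pre-incubated 5 h, then given 23 nL of compound in DMSO. Incubation at 37 C for 40 h, with luminescence from viable-cell-reduced substrate read repeatedly from 0 h.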
Regarding `CCCCCCCCCCCC(=O)OC`, the max response was -2.49% (inactive) and 7.82% (inactive).
Still for that read-out and setting: the value for `COC(=O)c1cccnc1` was 0.779% (inactive) and 5.01% (inactive); that for `C=CCc1ccc(OC)c(OC)c1` was 0.535% (inactive) and 0.477% (inactive); that for `CCCCCCCCCCCCCCCC(=O)OC(C)C` was 4.79% (inactive) and -1.72% (inactive).

The next assay can be described thus: A CellTox Green Cytotoxicity Assay to monitor cytotoxicity in HEK293 cells - 24 hour (AID 1224875). Also: nearly all actives have a fitted effect of over 45% in size. As to conditions: CellTox Green fluorescence; series mostly up to 76.8 µM; activity change: at the top concentration. In short, it runs like this:
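HEK293 cells, 600/well, were preincubated 5 hours and then exposed to compounds at 37 C for up to 40 hours. A cell-impermeant cyanine dye staining dead-cell DNA was read by fluorescence at 0, 8, 16, 24, 32 and 40 h time points.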
As for `CC1(C)NC(=O)NC1=O`, the Potency result was “inactive”.
As for `CCCCCCCCCCN`, the Potency entry is “inactive”.
Regarding `C[Si]1(C)O[Si](C)(C)O[Si](C)(C)O[Si](C)(C)O1`, the Potency entry is “inactive”.
Still for that read-out and setting: in the case of `O=C(O)/C=C/C(=O)O` it was “inactive”.
With `CC(C)OC(=O)COc1ccc(Cl)cc1Cl`, the Potency entry was “inactive”.
Same read-out and setting: in the case of `O=C(OCC1CCC2OC2C1)C1CCC2OC2C1` (stereo unspecified) it was “inactive”.
With `O=C1c2ccccc2CCc2ccccc21`, the “activity change” value is -15.3% [at 35.3 µM, active compounds read high] (inactive).
As to `Nc1nc(N)nc(-c2ccccc2)n1`, the Potency result is “inactive”.
Still for that read-out and setting: in the case of `C[C@]12CC[C@@H]3c4ccc(O)cc4CC[C@H]3[C@@H]1C[C@@H](O)[C@@H]2O` it was “inactive”; in that of `CCO[Si](CCC#N)(OCC)OCC`, “inactive”; in that of `O=C1CCCC1`, “inactive”.
Same read-out and setting: the value for `O=C(O)c1ccc(S(=O)(=O)N(Cl)Cl)cc1` was “inactive”; that for `CCCCCCCCCCCCCCCCO` was “inactive”.
Still for that read-out and setting: in the case of `CC(C)CC(=O)CC(C)CC(C)C` (stereo unspecified) it was “inactive”.
With `C=C(C)CNCC`, the Potency entry was “inactive”.
Take `CNC(=O)Oc1ccc2c(c1)[C@]1(C)CCN(C)[C@@H]1N2C`: the “activity change” value was 17.5% (inactive).
For `C=Cc1ccc(C)cc1`, the Potency entry is “inactive”.
The same measure, in the same setting: the value for `O=c1[nH]cnc2[nH]ncc12` was “inactive”; that for `CCOCC(=O)O` was “inactive”.
The same measure, in the same setting: in the case of `COc1ccccc1OCC(O)CO` (stereo unspecified) it was “inactive”; in that of `CCCCCCCC=O`, “inactive”.
As to `CC(=O)Oc1ccc(C)cc1`, the Potency entry was “inactive”.
